The results in this text go back to the OligoGym collection.
Also: reference of the scale not given here.

One assay addresses ALOX12B. In words: pooled miR-30 sensor sort-seq; sequence = guide strand. The settings on record: shRNA.
In the case of TGTAGAACTCCGCATAGCGTAC, the sensor-assay potency score (higher = more potent) is -1.11.

For TAATAGGTGATGATCTCCGTCA, the sensor-assay potency score (higher = more potent) was -0.427.

Consider TACTGGTACCCAAAGAAGGTGT, for which the sensor-assay potency score (higher = more potent) is -0.741.

As for TTTGCAGTCCAACAGGCCGCGG, the sensor-assay potency score (higher = more potent) was -1.33.

With TACTTCTCCAGTGCATTCCACA, the sensor-assay potency score (higher = more potent) was -0.953.

In the case of TCTGCTGTTGTCTTTCCTGTGG, the sensor-assay potency score (higher = more potent) was -0.381.

On to TATAGTGACATATCGGATCAGC, for which the sensor-assay potency score (higher = more potent) was -0.0361.

In the case of TGATCTGGACGGTGTATCGGGT, the sensor-assay potency score (higher = more potent) is -0.615.

The target in another assay is ALPK1. Described as above. Conditions: shRNA.
Turning to TCTGTTTTCACCACTTTCGTGT, the sensor-assay potency score (higher = more potent) was 0.311.

Consider TTCATTACATTCCACATGCTGG, for which the sensor-assay potency score (higher = more potent) is -0.496.

With TTGATGAAGATGATGAACCCAA, the sensor-assay potency score (higher = more potent) is 0.0893.

TTGTTCATAGAGTCTCTTGTTA came in with a sensor-assay potency score (higher = more potent) of 0.0334.

Consider TTGAACTTGTAAATGTTCCTTC, for which the sensor-assay potency score (higher = more potent) was 0.693.

As to AAATCGACCACAACATCTCTAT, the sensor-assay potency score (higher = more potent) is -0.634.

With TTCACTAATTTCTTCTCCCTGC, the sensor-assay potency score (higher = more potent) was -0.272.

Regarding TAAATCGACCACAACATCTCTA, the sensor-assay potency score (higher = more potent) was 0.166.

Turning to TAACTTCTTGAGACAGAGCTTC, the sensor-assay potency score (higher = more potent) was -0.293.

For TTGCAGAGGAACTAAACCCTGA, the sensor-assay potency score (higher = more potent) was -0.0397.

Regarding TATACAGACCGACTGCACCAGG, the sensor-assay potency score (higher = more potent) is -1.24.

For a further assay, the target named is AMICA1. The assay is described as above. Conditions: shRNA.
For the sequence TTTGTCTTCTGTGCTCTGGAAA, the sensor-assay potency score (higher = more potent) was -0.894.

In the case of TTGCACATCTTGGAGCAGGAGA, the sensor-assay potency score (higher = more potent) is -0.908.

In the case of TATCTCTGGATTAGTCTTCTTC, the sensor-assay potency score (higher = more potent) is -0.382.

For TCTATCTTGAATATACATTTGT, the sensor-assay potency score (higher = more potent) is -0.466.

On to AATAGTATAGCACATATTCGTC, for which the sensor-assay potency score (higher = more potent) was -1.02.

On to TATCAGAACAGGGAGCAGCAGG, for which the sensor-assay potency score (higher = more potent) was -0.745.

For the sequence TGAATATACATTTGTCTTCTGT, the sensor-assay potency score (higher = more potent) is -0.514.

On to TCTGGATTAGTCTTCTTCGTGT, for which the sensor-assay potency score (higher = more potent) was -0.36.

In the case of TATAGCACATATTCGTCCTTGG, the sensor-assay potency score (higher = more potent) is -0.0697.

On to TATACATTTGTCTTCTGTGCTC, for which the sensor-assay potency score (higher = more potent) was -0.0847.

Turning to TTTTCAAGTGAGTTGTTCCGAT, the sensor-assay potency score (higher = more potent) was -0.169.

Take TTCTTGAACACCAGGTTCCCTA: the sensor-assay potency score (higher = more potent) was -1.01.

In the next assay the target is AMOTL1. Described as above. The settings on record: shRNA.
With TAGCAGTCTCTAGTCGATCTCG, the sensor-assay potency score (higher = more potent) is -0.33.

Regarding TTGCAGTCCGCACTGCTGCTAA, the sensor-assay potency score (higher = more potent) is -0.698.

Take TTCTTGAGTGAGGTTTTCCGTG: the sensor-assay potency score (higher = more potent) was -0.593.

Consider TTGTGGGTCTTCTTGAGTGAGG, for which the sensor-assay potency score (higher = more potent) is -0.72.

For TTTCTCAACATATGCTTGCTTC, the sensor-assay potency score (higher = more potent) was -0.629.

Consider TAATCATAGCATCTTTCTCTAT, for which the sensor-assay potency score (higher = more potent) is -1.

Regarding TAGACTTGACCAGACTTTCATA, the sensor-assay potency score (higher = more potent) was -0.788.

As to TTTGTCTTCATGCCCTTCGTAT, the sensor-assay potency score (higher = more potent) was -0.754.

On to TTCTTTTTCAAACTTGTGGAGC, for which the sensor-assay potency score (higher = more potent) was -0.646.
